# Bioassay records from PubChem.
# Compounds with a hit are over-represented: about 3.5% of the library has one in this group of screens.
# BoNT-F LC inh: blocks Botulinum neurotoxin F light chain protease; 360,000 tested, 0.22% active; Multiplex microsphere protease cleavage assay, flow cytometry; inhibition, % at 10 µM; in the data active = inhibition above about 35%, passing the limit was not always enough; inconclusive = no clear call, values can overlap the other calls; note: plate controls were buffer without enzyme for full effect and enzyme alone for no effect
# Bead autofluor: counter-screen for toxin protease inhibitors: compound fluorescence; compound autofluorescence counterscreen, microsphere flow cytometry; hits give high values; fluorescence intensity (no concentration beside the values); 360,000 tested, 3.1% active; AID 624483; in the data active = fluorescence intensity above about 16000; inconclusive = no clear call, values can overlap the other calls
# BoNT A protease: BoNT A light chain protease inhibition; multiplex microsphere protease substrate cleavage, flow cytometry; inhibition, % at 10 µM; 360,000 tested, 0.17% active; note: plate controls were buffer without enzyme for full effect and enzyme alone for no effect
# Anthrax LF inh2: anthrax lethal factor protease inhibition; P15917; multiplex microsphere protease cleavage assay, LF; inhibition, % at 10 µM; 360,000 tested, 0.12% active; AID 588501; note: plate controls were buffer without enzyme for full effect and enzyme alone for no effect
# Active calls of the source: *; ? = inconclusive. Cut-off read from the data, not from the text of the source, unless noted: active = inhibition above about 30%; inconclusive = no clear call, values can overlap the other calls; inactive = below that.
SMILES,BoNT-F LC inh,Bead autofluor,BoNT A protease,Anthrax LF inh2
COc1ccccc1CNc1nc2nc(C)c(Cl)c(=O)n2[nH]1,1,21476*,?,-4
c1ccc(Cc2nn3c(Cn4nnc5ccccc54)nnc3s2)cc1,-1,22542*,?,-1
CC(C)Sc1nnc([C@@H](N)Cc2ccccc2)o1,0,16323*,0,2
O=C(Nc1cccc(C(=O)O)c1)/C(=C\c1ccccc1)NC(=O)c1ccccc1Cl,41*,5393,4,2
CCOC(=O)C1=C(C)NC(C)=C(C(=O)OCC)C1C(=O)OCC(=O)NCc1ccc(F)cc1,-5,?,-5,-5
CCC(=O)c1cc2c(cc1NC(=O)c1ccc(C)cc1)OCCO2,5,20255*,?,0
Cc1csc(=O)n1CC(=O)Nc1ccc(C(C)C)cc1,4,5714,1,6
Nc1cccc(Oc2c(F)c(F)c(Oc3cccc(N)c3)c(F)c2F)c1,38*,3904,10,?
O=C(NNC1=NCCC1)c1cccc(Br)c1,22,4194,0,-1
O=C(Nc1cccc(C(=O)N2CCOCC2)c1)C1CC1,-6,3246,-1,-5
CCOC(=O)N1CCN(C(=O)c2ccc3c(c2)N=C(C)c2cc(Cl)ccc2S3)CC1,-3,5619,-1,-3
COc1ccc2[nH]c3c(c2c1)CCN1C(=O)C(CC(=O)NCCN2CCOCC2)C[C@H](C(=O)N2CCOCC2)[C@@]31C (stereo partly drawn),-6,2961,0,-1
CN1CCN(CCC(=O)Nc2ccc(OCc3ccccc3)cc2)CC1,6,5490,0,4
O=C(CCN1C(=O)C2CCCCC2C1=O)N1CCN(S(=O)(=O)c2ccccc2)CC1 (stereo not drawn),3,5211,1,2
CC(C)(C)NC(=O)C(c1ccc(-c2ccccc2)cc1)N(C[C@H]1CC[C@@H]([C@@H]2CC[C@H](CO)O2)O1)C(=O)c1ccccc1F (stereo partly drawn),4,3525,0,-8
Cc1ccc(S(=O)(=O)N2CCN(C(=O)C3CCCO3)CC2)cc1C (stereo not drawn),2,5161,-1,-2
Cc1cc(C)cc(OCC(=O)N2CCCCCC2)c1,5,22007*,?,-6
COc1cc(-c2nc(-c3ccccc3)c(-c3cccs3)[nH]2)cc(OC)c1O,-2,24448*,-1,0
O=S(=O)(c1ccc(Cl)s1)N1CCC(Cc2ccccc2)CC1,-5,23306*,-3,0
NC(=O)CSc1nnc(COc2ccccc2)n1C1CCCCC1,-1,19126*,2,1
O=C(/C(=C/c1ccccc1)c1ccccc1)N1CCCCC1,-2,2321,0,1
COc1cccc(NC(=O)C(C)C)c1,4,3571,0,-1
O=C1Cc2cc(S(=O)(=O)N3CCN(c4cccc(Cl)c4)CC3)ccc2N1,4,4168,0,-2
CC(=O)c1cccc(N(CC(=O)Nc2ccccc2F)S(C)(=O)=O)c1,-9,3820,-2,-10
Cc1ccccc1C(=O)NCCCn1ccnc1,37*,3866,0,-1
SMILES,BoNT-F LC inh,Bead autofluor,BoNT A protease,Anthrax LF inh2
Cc1ccc(Nc2c3c(nc4ncnn24)CC(C)CC3)cc1 (stereo not drawn),-10,3867,0,0
Cc1ccc(N=CC2=C(O)CC(c3ccco3)CC2=O)cc1 (stereo not drawn),18,17259*,10,-1
CC(C)(C)N1C(=O)[C@H]2[C@@H](c3ccc(Br)cc3)N3C(=O)N(c4ccccc4)C(=O)[C@@]3(C)[C@H]2C1=O,-3,3431,0,-8
C=CCOC(=O)C1=C(C)N=C2SCCC(=O)N2C1c1ccc(OC(=O)c2ccco2)cc1 (stereo not drawn),-7,23769*,-1,-1
CCCCCOC(=O)C1C2C=CC3(CN(c4ccccc4C)C(=O)C13)O2 (stereo not drawn),2,21724*,1,0
C=CCOc1c(Br)cc(C2NC(=O)NC(C)=C2C(C)=O)cc1OCC (stereo not drawn),1,22042*,3,-2
COC(=O)c1ccc(CSc2nc(C)nc3sc(C)c(C)c23)o1,5,22019*,1,0
COCCNC(=O)c1cccc(Nc2nc(-c3ccccc3)c3cc(Cl)ccc3n2)c1,-2,2035,2,2
O=C(CCC(=O)N1CCOc2ccccc21)Nc1ccccc1Br,-1,6035,0,-10
CCC1CCCCN1C(=O)CSc1nnc(N)s1 (stereo not drawn),2,3843,0,0
CCOc1ccc(C2C(C#N)=C(N)SC(N)=C2C#N)c(OCC)c1,?,22485*,44*,25
O=C(Nc1ccc(-c2nc3ccccc3o2)cc1)c1ccc2c(c1)OCO2,0,16511*,0,-2
COc1cccc(C2NC(=O)NC(C)=C2C(=O)Nc2ccc(C)cc2)c1OC (stereo not drawn),-21,9014,-2,-14
COc1cccc(-c2cc(NC=O)c3ncc(-c4ccc(C(C)=O)cc4)n3c2)c1,3,3982,0,-2
Cc1nc(N2CCOCC2)[nH]c(=O)c1CCC(C)C,3,16493*,0,-1
O=C(Cc1ccc(F)cc1)Nc1nccs1,42*,2990,1,15
Nc1nsnc1C(=O)NCCO,-5,17466*,-3,-1
COC(=O)C1CCN(C(=O)c2ccc(NC(C)=O)cc2)CC1,-4,22006*,-3,-1
COc1cc(S(=O)(=O)N2CCN(c3ccccc3)CC2)ccc1Cl,2,5945,0,-3
CCN(CC)c1cc(C(F)(F)F)nc(-c2ccccn2)n1,12,8722,2,7
COCCCNC(=S)NNC(=O)c1cccnc1,-2,20168*,0,-2
Cc1noc(C)c1C(=O)Nc1sc(C)c(-c2ccccc2)c1C#N,3,22924*,?,-2
O=C(c1ccc([N+](=O)[O-])cc1)N(Cc1ccc(Cl)cc1Cl)N1C(=O)CCCC1=O,5,22479*,2,-6
COc1ccc(-c2[nH]nc3c2C(c2ccccc2OC(=O)N2CCOCC2)C(C#N)=C(N)O3)cc1 (stereo not drawn),0,20595*,0,-1
Cc1ccccc1-c1nnc(SCC(=O)Nc2ccc(Cl)cc2)n1N,1,15729,2,-1
SMILES,BoNT-F LC inh,Bead autofluor,BoNT A protease,Anthrax LF inh2
CC(C)C(=O)Nc1ccc(-c2nnc(-c3ccccc3)o2)cc1,-15,2842,2,-21
CSc1ccc(S(=O)(=O)NCC(=O)OCC(=O)N(C)CC(=O)Nc2ccc(F)cc2)cc1[N+](=O)[O-],-8,3410,0,8
O=C(O)c1ccc(N2N=C(c3ccccc3)CC2c2ccccc2)cc1 (stereo not drawn),?,2826,2,1
CN(C)S(=O)(=O)c1ccc(Cl)c(NC(=O)CN2CCN(Cc3ccc4c(c3)OCO4)CC2)c1,-1,4384,-1,-5
COc1cc(OC)cc(C2=Cc3ccccc3C(CC(C)=O)N2c2ccc(C#CC3(N)CCCCC3)cc2)c1 (stereo not drawn),-5,5737,6,-2
COc1ccc(NS(=O)(=O)c2ccc(N3C(=O)CCC3=O)cc2)cc1,-4,24859*,-4,-2
CCc1cc(C(=O)NNC(=S)NC2CCCCC2)cs1,-7,5937,-2,-2
Cc1cc(/C=C2\SC(=O)N(C)C2=O)c(C)n1-c1ccc(O)cc1,?,4858,-1,-7
CCC(=O)N1CCc2cc(S(=O)(=O)NCCC(=O)N3CC=C(c4ccccc4)CC3)ccc21,-4,22498*,-2,-1
CC1(C(=O)Nc2nnc(C(C)(C)C)s2)Cc2ccccc2C(=O)O1 (stereo not drawn),-12,11347,-1,-1
